Reference: PubChem BioAssay (NCI)
Compounds without any hit were thinned out: in the full panel of roughly 83,000, 20% have a hit.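 A percent growth of 40 corresponds to 60% growth inhibition; 0 means no net growth; -100 means all cells died. Active threshold: below 10.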 A number with no mark means an inactive call. Active and inactive are the calls of the source.

Key:
Test in all cases: NCI-60 one-dose screen, 48 h (100 = growth as untreated, 0 = no growth, -100 = all killed)
Details in all cases: 10 µM unless noted
T-47D breast = test system: T-47D breast
BT-549 breast = test system: BT-549 breast
MDA-MB-435 melanoma = test system: MDA-MB-435 melanoma
SW-620 colon = test system: SW-620 colon
MCF7 breast = test system: MCF7 breast
HCT-116 colon = test system: HCT-116 colon
HCC-2998 colon = test system: HCC-2998 colon
KM12 colon = test system: KM12 colon
MDA-MB-468 breast = test system: MDA-MB-468 breast

| SMILES | growth (T-47D breast) | growth (BT-549 breast) | growth (MDA-MB-435 melanoma) | growth (SW-620 colon) | growth (MCF7 breast) | growth (HCT-116 colon) | growth (HCC-2998 colon) | growth (KM12 colon) | growth (MDA-MB-468 breast) |
| --- | --- | --- | --- | --- | --- | --- | --- | --- | --- |
| CN(C)c1nc(NCCNS(=O)(=O)c2ccc(C(=O)/C=C/c3ccc(F)cc3)cc2)nc(N2CCOCC2)n1 | 35.4% | -24.8% (active) | 3.15% (active) | -48.6% (active) | 17.8% | -96% (active) | -96.5% (active) | -42.5% (active) | -36.6% (active) |
| C[C@H]1[C@@H](CC(=O)N[C@@H](Cc2coc3ccccc23)B(O)O)O[C@@H]2OC3(C)CC[C@H]4[C@H](C)CC[C@@H]1[C@@]24O3 | 27.1% | -72.8% (active) | -75.8% (active) | 3.32% (active) | 24.4% | -56.6% (active) | -83.1% (active) | 0.198% (active) | -49.6% (active) |
| O=CNc1ccc(-n2cnc3cc(-c4ccc(O)cc4)ccc32)cc1 | 63.6% | 93.3% | 82.8% | 101% | 71.8% | 85.6% | 102% | 32.4% | 86.1% |
| Cc1cccc(NCC(=O)N2CCN(c3ncnc4c3cnn4-c3ccccc3)CC2)c1 | 33.6% | 76.9% | 59% | 81.5% | 45.6% | 58.7% | 86.4% | 40.6% | 35.8% |
| Cc1ccc(C(=O)Nc2cc(-n3ccnc3C)cc(C(F)(F)F)c2)cc1C#Cc1cnc2cccnn12 | 0.344% (active) | -22.7% (active) | 3.5% (active) | 12.6% | 0.633% (active) | -41.3% (active) | -48.7% (active) | 3.67% (active) | -20.6% (active) |
| COc1cc(CNC(=O)C[C@H](C)CCC=C(C)C)ccc1OCc1cn(-c2ccccc2F)nn1 | 60.6% | 71% | 100% | 92.7% | 66.9% | 60.2% | 101% | 99.3% | 57.7% |
| COc1cc2cc(C(=O)N3C[C@@H](CCl)c4c3cc(OC(=O)N(C)CCSSCCN3CCOCC3)c3ccccc43)[nH]c2c(OC)c1OC | -6.52% (active) | -58.5% (active) | -41.2% (active) | 6.21% (active) | -33.5% (active) | -12.9% (active) | -58.7% (active) | -31.1% (active) | -77.3% (active) |
| COc1cccc(NC(=O)c2ccc(NC(=O)CCl)s2)c1 | 26.2% | 27.2% | 2.66% (active) | 3.86% (active) | 5.63% (active) | -27.4% (active) | 80.6% | 42.4% | -14.7% (active) |
| CC[C@]12C=CCN3CC[C@]4(C(=C(C(=O)OC)C1)Nc1cc(OC)c([C@@H]5[C@H]6O[C@H]6[C@@]6(CC)CC(C(=O)OC)=C7Nc8cc(O)ccc8[C@@]78CCN5[C@@H]68)cc14)[C@@H]32 | 2.37% (active) | -29% (active) | -53.9% (active) | 1.97% (active) | -25.7% (active) | -72.3% (active) | -76.3% (active) | 0.303% (active) | -48.9% (active) |
| O=C(Nc1ccc(Br)cc1)Nc1ccc(-c2ccc3c(c2)NC(=O)/C3=C\c2ccc[nH]2)cc1 | 12.1% | 17.2% | 39.7% | 21% | 8.33% (active) | 35% | 38.8% | -22.6% (active) | -5% (active) |
| COc1c(B(O)O)cccc1-c1nc2ccc3cn[nH]c3c2c2c1CCCC2 | 70.6% | 30.7% | 84.2% | 53.6% | 60.5% | 28.8% | 86.9% | 62.3% | 10.5% |
